Bioassay records deposited in PubChem by National Center for Advancing Translational Sciences (NCATS).
DRD3 antagonist – qHTS of D3 Dopamine Receptor Antagonist: qHTS; D(3) dopamine receptor (Homo sapiens), P35462; D3R cells, DiscoveRx beta-arrestin luminescence, antagonist mode; active compounds read low; max response, negative = inhibition, %; 360,000 tested, 2.5% active; in the data active = max response below about -50%; inconclusive = no clear call, values can overlap the other calls; note: % is set by controls: 0 for no effect and ±100 for the full control effect
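Cells expressing the human receptor were seeded at 1500 cells/well, incubated overnight at 37 degrees C in 5% CO2, then exposed to library compounds with dopamine controls for 90 minutes at 37 degrees C before luminescent detection.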
CBFb-RUNX1 inh – qHTS Assay for Compounds Blocking the Interaction Between CBF-beta and RUNX1 for the Treatment of Acute Myeloid Leukemia | Runt-related transcription factor 1 (Homo sapiens) + Core-binding factor subunit beta … | Potency, µM (series often up to 59.8 µM), for the others: at the highest dose activity, negative = inhibition, actives largely listed as inhibitors | AlphaScreen CBFb-His/RUNX1-biotin binding, biochemical | 230,000 tested, under 10 active; note: % of control where 0% means no effect
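AlphaScreen proximity signal reports loss of binding between His-tagged CBF-beta and biotin-labelled RUNX1, each at 30 nM. Proteins are pre-associated for 20 minutes, compounds added for 15 minutes, then beads for 90 minutes, all at ambient temperature.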
Integrin act MD – qHTS for Activators of Integrin-Mediated Alleviation for Muscular Dystrophy; alpha7betagal myoblasts, beta-gal FDG fluorescence, 48 h; Potency, µM (highest dose often 38.3 µM), inactives show top-dose activation, actives largely listed as activators; 350,000 tested, 0.064% active;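 note: potency is the fitted concentration of half-maximal effect; 100% = response of the positive control SU9516; nearly all actives have a fitted effect of over 60% in size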
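alpha7betagal+/- myoblasts (passage 13, 250/well) treated 48 h at 37C with compounds at 1:260 dilution of DMSO stock. Lysed, then beta-galactosidase activity read as FDG fluorescence (ex 480/em 540) after 30 min, with pre-read for autofluorescence.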
DRD3 agonist – qHTS of D3 Dopamine Receptor Agonist: qHTS; D(3) dopamine receptor (Homo sapiens), P35462; AID 652048, 2013; D3R DiscoveRx beta-arrestin cells, luminescence, 90 min; max activation, %; 410,000 tested, 0.58% active; in the data active = max activation above about 30%; note: 0% is about no effect
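Cells at 1500/well, incubated overnight, then treated with pinned compounds (dopamine as control) for 90 min at 37 degrees C. DiscoveRx reagent added for 30 - 60 minutes at room temperature; luminescence read.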
MBNL1 CUG block – qHTS Assay for Inhibitors of MBNL1-poly(CUG) RNA binding; AID 2675, 2010; TR-FRET MBNL1-His/biotin-(CUG)12 binding, 665/545 ratio; 280,000 tested, 0.036% active; Muscleblind-like protein 1 (Homo sapiens), Q9NR56; Potency, µM (highest dose often 57.5 µM), for inactives: at the top dose activity change, negative = inhibition, actives largely listed as inhibitors; active = well fitted inhibition curve with a large enough effect in the signal ratio, with a control signal flat, not every such curve was filed as active; inconclusive = small, poorly fitted or top-dose-only effect, or effect the other way, or a change in a side signal; inactive = no such curve, though single readings can be large or run the other way; the % refers to the signal ratio; note: potency is the fitted concentration of half-maximal effect; % is set by controls: 0 for no effect and ±100 for the full control effect
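Inhibition of protein-RNA binding appears as loss of TR-FRET between terbium anti-His antibody on MBNL1-His and streptavidin-XL665 on biotin-(CUG)12. Activity is normalized to buffer-only and uninhibited-complex controls.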
PTHR1 ag – qHTS for PTHR1 Agonists: Primary Screen; Parathyroid hormone/parathyroid hormone-related peptide receptor (Homo sapiens), Q03431; HEK293 GP2 PTHR1 cells, GloSensor cAMP luminescence, 1 h; Potency, µM (doses to about 115 µM), for inactives: at the highest dose activation, usual class: activators; 410,000 tested, 0.075% active; note: potency is the fitted concentration of half-maximal effect; nearly all actives have a fitted effect of over 55% in size
Target sequence (Q03431 whole entry, looked up): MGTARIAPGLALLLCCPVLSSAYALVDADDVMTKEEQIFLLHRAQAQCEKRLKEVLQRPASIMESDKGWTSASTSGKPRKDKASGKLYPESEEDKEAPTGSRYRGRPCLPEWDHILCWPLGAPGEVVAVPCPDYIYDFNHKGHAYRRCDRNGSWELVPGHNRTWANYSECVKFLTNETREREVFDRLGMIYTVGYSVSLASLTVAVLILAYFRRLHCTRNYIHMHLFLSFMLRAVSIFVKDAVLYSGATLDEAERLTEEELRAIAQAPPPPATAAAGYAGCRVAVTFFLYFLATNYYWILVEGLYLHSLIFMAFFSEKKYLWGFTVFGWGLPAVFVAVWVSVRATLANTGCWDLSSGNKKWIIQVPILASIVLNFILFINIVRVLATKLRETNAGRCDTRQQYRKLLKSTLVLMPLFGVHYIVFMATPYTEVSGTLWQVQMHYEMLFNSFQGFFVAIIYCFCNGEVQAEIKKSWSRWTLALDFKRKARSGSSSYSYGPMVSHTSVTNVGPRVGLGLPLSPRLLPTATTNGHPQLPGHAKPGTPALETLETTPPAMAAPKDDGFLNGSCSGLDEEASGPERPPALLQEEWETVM
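HEK-293-derived GP2 cells expressing PTHR1 and a GloSensor cAMP reporter, 3,000/well, plated overnight, given luciferin plus IBMX (each 0.5 mM as added) for 1 h at 37 °C, then compound for 1 h at 37 °C. Luminescence was read after 15 min at room temperature.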
Starred values were filed as active, the others as inactive; i = inactive; ? = inconclusive; / = no result shown; [ ] = remark or other dose. This is a sample that favours compounds with a hit; in the whole collection about 2.8% have one here. Unless noted, calls come from the whole dose curve; as a rule, active = well fitted curve in the direction sought with a large enough effect; inconclusive = small, poorly fitted or top-dose-only effect, or another doubt; inactive = no such curve, though single readings can be large; an effect the other way counts as inactive or inconclusive.

SMILES	DRD3 antagonist	CBFb-RUNX1 inh	Integrin act MD	DRD3 agonist	MBNL1 CUG block	PTHR1 ag
COc1ccc(-n2nnnc2S(=O)(=O)CC(=O)N2CCCCC2)cc1	-98.4*	2.6%	-46.4%	-9.3	-0.1%	-5.7%
COc1ccc(C(C#N)=Cc2cccc(OC)c2OC)cc1	40.6	/	-34.4%	3.1	/	-28.0%
CCOC(=O)[C@H]1[C@H]2COc3ccc(Br)cc3[C@@H]2N2C(=O)c3ccc(Cl)cc3NC(=O)[C@@]12C	-75.3*	/	-22.3%	-27.3	/	-30.3%
O=C(Nc1ccc(F)cc1)c1nc(S(=O)(=O)Cc2ccccc2)ncc1Cl	-110.0*	/	-62.9%	-22.3	18.0%	-22.3%
Cc1cc(Cl)c(OCCCCN2CCOCC2)c(Br)c1	4.2	-1.3%	8.1%	-4.5	-14.8%	i
O=S(=O)(/C(=C\c1ccc(C(F)(F)F)cc1)c1nc2ccccc2[nH]1)c1ccccc1	-93.5*	/	-71.1%	-12.4	/	-26.5%
CSc1ccc(CN(C)CC(=O)N(C)CC(=O)Nc2ccccc2Br)cc1	-27.2	/	4.3%	-11.5	/	-2.2%
O=C(NC(c1ccc(-c2ccccc2)cc1)c1cnccn1)C1CCN(Cc2ccc(Cl)c(Cl)c2)CC1 (stereo not drawn)	-57.4*	/	/	-13.5	/	-9.2%
O=C1CC(=O)N(c2cccc(F)c2)N1	-50.8*	-4.9%	11.3%	-12.5	-0.5%	42.4%
O=C(CCc1ccc(Oc2cc([N+](=O)[O-])cc([N+](=O)[O-])c2)cc1)N1CCCCCC1	-11.5	0.2%	-9.8%	3.3	?	-26.5%
Cc1ccc(NC(=O)c2cc(-c3cccs3)nc3ccccc23)c(C)c1	/	/	/	5.8	/	-7.8%
CCSc1nnc(NC(=O)c2cnccn2)s1	-135.5*	-1.2%	-6.0%	-10.4	2.2%	-9.5%[57.5 µM]
CN(C)CCCNc1oc(-c2ccccc2Cl)nc1S(=O)(=O)c1ccc(F)cc1	-60.7*	/	-74.2%	-22.7	-5.8%	i
Cc1cn([C@H](C(=O)NCCCCCCCCCCC(=O)N2CCNCC2)[C@@H](C)O)nn1	-64.4*	/	-30.2%	-16.6	/	?
CCOC(=O)c1nnc(-c2cccs2)nc1Oc1ccc(Cl)cc1	-66.7*	-3.1%	-3.3%	1.3	3.4%	-34.8%
CCOC(=O)CSC1=C(C#N)C(=O)NC(c2ccc(OC)cc2)S1 (stereo not drawn)	-57.5*	-5.7%	11.2%	-4.4	2.8%	-12.6%
CCNC(=S)Nc1ccc(Cl)c(C(F)(F)F)c1	-13.6	4.2%	-23.2%	-4.1	/	-45.8%
O=C(COC(=O)CNS(=O)(=O)/C=C/c1ccccc1)Nc1cccc2ccccc12	15.1	3.2%	?	3.0	-3.0%	i
O=C(O)CCCC(=O)NNC(=O)c1cccc(Br)c1	-8.8	2.9%	-3.4%	-3.7	-4.5%	i
Cc1ccccc1Nc1nnc(SCc2cc(=O)n3ccsc3n2)s1	4.3	-2.6%	-34.8%	46.3*	85.6%	7.4%[57.5 µM]
Cc1cc(C)c(C)c(OCCN2CCOCC2)c1	-1.2	/	23.9%	-19.7	1.9%	i
Cc1nn(-c2ccccc2)c(OC(=O)c2cccc(Br)c2)c1S(=O)(=O)c1ccccc1	/	/	/	8.4	/	-95.0%
OC1c2cc(Cl)cc(Cl)c2N=C2CCCN21 (stereo not drawn)	-59.3*	/	/	-11.7	/	-23.4%
Cc1nc(-n2[nH]c3c(c2=O)CCCC3)[nH]c(=O)c1Cc1ccccc1	-60.9*	-1.9%	-56.9%	-14.1	4.1%	-10.2%[57.5 µM]
Cc1ccc(-c2nnc(SCC(=O)NCc3ccccc3)o2)cc1	/	/	/	4.5	/	-16.1%
SMILES	DRD3 antagonist	CBFb-RUNX1 inh	Integrin act MD	DRD3 agonist	MBNL1 CUG block	PTHR1 ag
COc1ccc(S(=O)(=O)N2CCOCC2)cc1NC(=O)COc1ccc(C(C)=O)cc1OC	-6.2	/	8.6%	-0.6	/	-12.0%
Cc1ccc(C(=O)NCC(=O)NCCSc2ccc(Br)cc2)cc1	-56.7*	/	5.9%	-13.4	/	i
CC(OC(=O)c1ccccc1Br)C(=O)Nc1nc(-c2cccc([N+](=O)[O-])c2)cs1 (stereo not drawn)	8.4	-3.5%	0.5%	11.9	9.8%	-33.7%
CCC(=O)OCCNc1cc(Sc2nc3ccccc3[nH]2)c2nonc2c1[N+](=O)[O-]	-115.9*	-2.0%	-59.2%	-5.6	?	-83.9%
Cc1sc2nc(CSc3ccccc3)nc(N3CCN(C)CC3)c2c1C	-93.3*	-1.6%	-22.8%	-3.0	-14.4%	8.7%
C#CCOCCOCCOCCNc1nc(N2CCN(C(=O)CCCCCCCCCCNC(=O)[C@H](CCCCN)n3cc(C[C@@H](C)CC)nn3)CC2)nc(N2CCN(C(=O)CCCCCCCCCCNC(=O)[C@H](CCCCN)n3cc(C[C@@H](C)CC)nn3)CC2)n1	-51.0*	/	-41.4%	-18.4	/	-32.6%
COc1ccc(CCNC(=O)c2cc(-c3ccc(C)cc3)nc3n[nH]c(-c4ccccc4)c23)cc1OC	/	/	/	73.7*	/	i
COc1ccc(C(=O)NC2CCCN(Cc3ccccc3F)C2)c(OC)c1OC (stereo not drawn)	-11.7	/	-1.2%	-9.4	-5.3%	i
Cc1cccc2[nH]c(CCNC(=O)C3CCC(=O)N(CCc4cccc(F)c4)C3)nc12 (stereo not drawn)	-7.9	/	-17.0%	-0.6	-4.5%	-25.3%
Cc1cn(C2CCCCC2)c(=O)[nH]c1=O	-5.8	/	38.5%	-3.6	/	-5.3%
COc1ccc(N2CCN(CCCNC(=O)c3cc4sccc4n3C)CC2)cc1	-57.3*	-22.1%	-27.2%	-64.5	-2.2%	-33.4%
COc1ccc(NC(=O)N2CCN(c3nc(-c4cccc(OC)c4)cs3)CC2)cc1	18.6	-25.2%	-42.4%	50.9*	10.4%	-30.7%
CC1CCc2c(sc(NC(=O)c3cccs3)c2C(=O)O)C1 (stereo not drawn)	-9.5	/	7.2%	-9.7	2.5%	-25.3%
COc1cc2c(cc1NC(=O)CSc1ccccc1)oc1ccccc12	10.3	?	-17.6%	4.4	/	-18.3%
O=C1c2ccsc2SCCN1Cc1c(Cl)cccc1Cl	-60.9*	-6.8%	?	-2.1	-2.4%	i
Cc1ccc(S(=O)(=O)N2C3CC(c4ccccc4)N(S(=O)(=O)c4ccccc4Cl)CC3C(=O)C[C@H]2c2ccccc2)cc1 (stereo partly drawn)	-8.2	/	/	-3.2	/	-9.2%
CN(C)CCNc1ncnc2oc(-c3ccccc3)c(-c3ccccc3)c12	-60.7*	/	-73.5%	-14.6	18.2%	?
